This passage reports activity results from PubChem BioAssay AID1259318 (Sanford-Burnham Center for Chemical Genomics, 2017).

The structures appear in SMILES notation. Out of some 370,000 compounds screened, about 3,000 (0.81%) were called active.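 How the source made its calls: active means activity above about 14% (limit read from the data; passing the limit was not always enough); inactive means the rest.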 The entries come from a sample that favours actives as a whole.

Chain of Nuclear receptor subfamily 1 group D member 1 (Homo sapiens) (P20393 whole entry, looked up): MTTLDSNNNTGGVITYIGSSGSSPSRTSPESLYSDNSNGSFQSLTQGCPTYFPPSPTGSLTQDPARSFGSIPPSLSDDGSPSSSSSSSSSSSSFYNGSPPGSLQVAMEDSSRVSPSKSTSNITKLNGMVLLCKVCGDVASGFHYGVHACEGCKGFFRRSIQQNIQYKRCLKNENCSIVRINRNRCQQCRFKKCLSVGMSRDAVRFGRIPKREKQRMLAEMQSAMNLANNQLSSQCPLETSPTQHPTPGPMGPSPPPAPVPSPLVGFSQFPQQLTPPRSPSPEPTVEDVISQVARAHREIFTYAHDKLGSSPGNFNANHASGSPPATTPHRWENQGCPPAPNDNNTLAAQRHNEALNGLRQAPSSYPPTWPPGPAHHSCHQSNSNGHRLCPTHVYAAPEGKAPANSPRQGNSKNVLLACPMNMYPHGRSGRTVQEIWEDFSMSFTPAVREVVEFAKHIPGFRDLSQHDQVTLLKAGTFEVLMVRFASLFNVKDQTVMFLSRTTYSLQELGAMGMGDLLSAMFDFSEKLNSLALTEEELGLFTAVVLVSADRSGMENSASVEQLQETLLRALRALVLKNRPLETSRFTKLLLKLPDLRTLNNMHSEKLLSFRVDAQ

This assay addresses Nuclear receptor subfamily 1 group D member 1 (Homo sapiens) (UniProt P20393). Description: modulators of Rev-erb alpha DNA binding, primary screen, biochemical, FITC-DNA, fluorescence polarization, uHTS (AID 1259318).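 Further: 0% = DMSO wells with 35 nM protein and 100% = DMSO wells with 750 nM protein.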 Particulars: Rev-erbα–FITC-DNA binding, 90 min, at 10 µM, hits give high values.
Take `CCOCCc1c(O)[nH]c(=S)[nH]c1=O`: the activity was -0.86% (inactive).

Turning to `O=C1N=c2ccccc2=C/C1=C\c1c(O)[nH]c(=S)[nH]c1=O`, the activity is -4.55% (inactive).

With `CCOC(=O)C1=C(C)OC(N)=C(C(=O)OC)C12C(=O)Nc1ccc(Br)cc12` (stereo not given), the activity was 4.04% (inactive).

For the molecule `c1ccc2sc(SNC3CCCCC3)nc2c1`, the activity was 6.27% (inactive). For the molecule `COc1ccccc1N=Nc1c(O)[nH]c(=S)[nH]c1=O`, the activity was 28.1% (active).

Turning to `C=CCNCCCCCCCCCC` (tested in a mixture with another compound), the activity is -9.67% (inactive). With `CC(=O)O[C@H]1CC[C@@]2(C)C(=CCC3C2CC[C@]2(C)C(=O)CCC32)C1` (stereo not given in full), the activity was 2.71% (inactive). Turning to `CCN(CC)C(=O)[C@@H]1C=C2c3cccc4[nH]c(Br)c(c34)C[C@H]2N(C)C1`, the activity was -1.01% (inactive).

Regarding `COC(=O)CN(CCCl)P1(=O)OCCCN1CCCl` (stereo not given), the activity was 15.9% (active). Turning to `CCC(C)C(=O)O[C@H]1[C@H](O)C2C(CN3CC(C)CCC3[C@@]2(C)O)C2C[C@]34O[C@]5(O)C(OC(=O)C(C)(O)CC)CC[C@@]3(C)C5[C@H](OC(C)=O)[C@@H](OC(C)=O)C4[C@@]21O` (stereo not given in full), the activity was -4.52% (inactive).
